Results as given in PubChem BioAssay AID1159580 (chemical genetic matrix, 2015).
In all, about 5,500 compounds went through this assay and about 2,000 (36%) were called active. Inconclusive results (about 18%) are left out. Rule as the data show it: active = normalized growth mostly below about 0.91 (no sharp cut-off); inconclusive = no clear call, values can overlap the other calls; inactive = mostly above about 0.92. This is one part of the list.

Test: chemical genetic growth profiling, strain panel (AID 1159580);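 also: tested at 20 µM; growth read once vehicle control cultures reached saturation at 30 °C; 1 = growth at the plate median or of vehicle wells; lower values mean less growth of the strain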
Settings: growth OD

Measured: normalized growth

CCC(C)(C)C(=O)O[C@H]1C[C@@H](C)C=C2C=C[C@H](C)[C@H](CC[C@@H]3C[C@@H](O)CC(=O)O3)[C@H]21
active: S. cerevisiae deletion strains, locus YLR320W, strain mms22, hits give low values 0.855 | S. cerevisiae deletion strains, locus YMR307W, strain GAS1, hits give low values 0.554 | S. cerevisiae deletion strains, locus YNL071W, strain lat1, hits give low values 0.834 | S. cerevisiae deletion strains, locus YNL209W, strain ssb2, hits give low values 0.88 | S. cerevisiae deletion strains, locus YNR052C, strain pop2, hits give low values 0.911 | S. cerevisiae deletion strains, locus YOR070C, strain gyp1, hits give low values 0.845 | S. cerevisiae deletion strains, locus YOR265W, strain rbl2, hits give low values 0.922 | S. cerevisiae deletion strains, locus YOR270C, strain vph1, hits give low values 0.57 | S. cerevisiae deletion strains, locus YPL106C, strain sse1, hits give low values 1.15 [resistant]
inactive: S. cerevisiae deletion strains, locus YJR075W, strain HOC1, hits give low values 1 | S. cerevisiae deletion strains, locus YKL009W, strain mrt4, hits give low values 0.93 | S. cerevisiae deletion strains, locus YKL068W, hits give low values 1.03 | S. cerevisiae deletion strains, locus YKL085W, strain MDH1 (second series), hits give low values 1.02 | S. cerevisiae deletion strains, locus YKL085W, strain MDH1, hits give low values 1.02 | S. cerevisiae deletion strains, locus YKL160W, strain elf1, hits give low values 0.949 | S. cerevisiae deletion strains, locus YKL190W, strain CNB1, hits give low values 1.01 | S. cerevisiae deletion strains, locus YKR001C, strain vps1, hits give low values 1.01 | S. cerevisiae deletion strains, locus YKR026C, strain gcn3, hits give low values 1.01 | S. cerevisiae deletion strains, locus YKR091W, strain srl3, hits give low values 1.02 | S. cerevisiae deletion strains, locus YLL001W, strain dnm1, hits give low values 1 | S. cerevisiae deletion strains, locus YLL026W, hits give low values 0.981 | S. cerevisiae deletion strains, locus YLL041C, strain sdh2, hits give low values 1.01 | S. cerevisiae deletion strains, locus YLR027C, strain aat2, hits give low values 0.976 | S. cerevisiae deletion strains, locus YLR039C, strain RIC1, hits give low values 1.1 | S. cerevisiae deletion strains, locus YLR058C, strain SHM2, hits give low values 1.02 | S. cerevisiae deletion strains, locus YLR102C, strain apc9, hits give low values 1.04 | S. cerevisiae deletion strains, locus YLR113W, strain HOG1, hits give low values 1.04 | S. cerevisiae deletion strains, locus YLR221C, strain rsa3, hits give low values 0.909 | S. cerevisiae deletion strains, locus YLR258W, strain gsy2, hits give low values 0.927 | S. cerevisiae deletion strains, locus YLR262C, strain YPT6 (second series), hits give low values 1.05 | S. cerevisiae deletion strains, locus YLR262C, strain YPT6, hits give low values 0.58 | S. cerevisiae deletion strains, locus YLR268W, strain sec22, hits give low values 0.993 | S. cerevisiae deletion strains, locus YLR330W, strain CHS5, hits give low values 1 | S. cerevisiae deletion strains, locus YLR342W, strain FKS1 (second series), hits give low values 1.01 | S. cerevisiae deletion strains, locus YLR342W, strain FKS1, hits give low values 1 | S. cerevisiae deletion strains, locus YLR357W, strain rsc2, hits give low values 1.01 | S. cerevisiae deletion strains, locus YLR370C, strain arc18, hits give low values 1.01 | S. cerevisiae deletion strains, locus YLR371W, strain rom2, hits give low values 1.04 | S. cerevisiae deletion strains, locus YLR384C, strain iki3, hits give low values 0.978 | S. cerevisiae deletion strains, locus YLR418C, strain cdc73, hits give low values 0.856 | S. cerevisiae deletion strains, locus YML016C, strain PPZ1, hits give low values 1.02 | S. cerevisiae deletion strains, locus YML032C, strain rad52, hits give low values 1.02 | S. cerevisiae deletion strains, locus YML120C, strain ndi1, hits give low values 0.987 | S. cerevisiae deletion strains, locus YML124C, strain tub3, hits give low values 1.04 | S. cerevisiae deletion strains, locus YMR058W, strain fet3, hits give low values 0.977 | S. cerevisiae deletion strains, locus YMR078C, strain ctf18, hits give low values 1.04 | S. cerevisiae deletion strains, locus YMR125W, strain sto1, hits give low values 0.97 | S. cerevisiae deletion strains, locus YMR129W, hits give low values 1.02 | S. cerevisiae deletion strains, locus YMR205C, strain PFK2, hits give low values 0.978 | S. cerevisiae deletion strains, locus YMR223W, strain ubp8, hits give low values 0.991 | S. cerevisiae deletion strains, locus YMR231W, strain pep5, hits give low values 1 | S. cerevisiae deletion strains, locus YMR263W, strain SAP30, hits give low values 0.99 | S. cerevisiae deletion strains, locus YNL067W, strain RPL9B, hits give low values 0.998 | S. cerevisiae deletion strains, locus YNL128W, strain TEP1, hits give low values 0.979 | S. cerevisiae deletion strains, locus YNL153C, strain GIM3, hits give low values 0.986 | S. cerevisiae deletion strains, locus YNL183C, strain NPR1, hits give low values 0.897 | S. cerevisiae deletion strains, locus YNL233W, strain BNI4, hits give low values 0.947 | S. cerevisiae deletion strains, locus YNL248C, strain rpa49, hits give low values 0.932 | S. cerevisiae deletion strains, locus YNL250W, strain rad50, hits give low values 0.988 | S. cerevisiae deletion strains, locus YNL271C, strain bni1, hits give low values 1.01 | S. cerevisiae deletion strains, locus YNL298W, strain CLA4, hits give low values 1.03 | S. cerevisiae deletion strains, locus YNL307C, strain MCK1, hits give low values 0.942 | S. cerevisiae deletion strains, locus YNL322C, strain KRE1 (second series), hits give low values 1.07 | S. cerevisiae deletion strains, locus YNL322C, strain KRE1, hits give low values 1.01 | S. cerevisiae deletion strains, locus YNR049C, strain mso1, hits give low values 1.02 | S. cerevisiae deletion strains, locus YOL006C, strain TOP1, hits give low values 0.909 | S. cerevisiae deletion strains, locus YOL012C, strain htz1 1.29 | S. cerevisiae deletion strains, locus YOL147C, strain pex11, hits give low values 1.04 | S. cerevisiae deletion strains, locus YOR001W, strain rrp6, hits give low values 1.01 | S. cerevisiae deletion strains, locus YOR061W, strain CKA2, hits give low values 1.01 | S. cerevisiae deletion strains, locus YOR069W, strain VPS5, hits give low values 0.998 | S. cerevisiae deletion strains, locus YOR080W, strain dia2, hits give low values 0.971 | S. cerevisiae deletion strains, locus YOR083W, strain WHI5, hits give low values 0.981 | S. cerevisiae deletion strains, locus YOR106W, strain vam3, hits give low values 0.931 | S. cerevisiae deletion strains, locus YOR136W, strain idh2, hits give low values 1.01 | S. cerevisiae deletion strains, locus YOR144C, strain elg1, hits give low values 1.03 | S. cerevisiae deletion strains, locus YOR184W, strain ser1, hits give low values 0.944 | S. cerevisiae deletion strains, locus YOR231W, strain MKK1, hits give low values 0.956 | S. cerevisiae deletion strains, locus YOR290C, strain snf2, hits give low values 0.991 | S. cerevisiae deletion strains, locus YOR316C, strain cot1, hits give low values 1.03 | S. cerevisiae deletion strains, locus YPL051W, strain arl3, hits give low values 0.946 | S. cerevisiae deletion strains, locus YPL055C, strain LGE1, hits give low values 0.926 | S. cerevisiae deletion strains, locus YPL078C, strain atp4, hits give low values 0.983 | S. cerevisiae deletion strains, locus YPL240C, strain hsp82, hits give low values 0.997 | S. cerevisiae deletion strains, locus YPL241C, strain CIN2, hits give low values 1 | S. cerevisiae deletion strains, locus YPL256C, strain CLN2, hits give low values 1.02 | S. cerevisiae deletion strains, locus YPR119W, strain clb2, hits give low values 1.04 | S. cerevisiae deletion strains, locus YPR141C, strain kar3, hits give low values 1.02 | S. cerevisiae deletion strains, locus YPR163C, strain tif3, hits give low values 1.01 | S. cerevisiae deletion strains, locus YPR167C, strain met16, hits give low values 1.03 | S. cerevisiae deletion strains, strain wtn01, hits give low values 1.03 | S. cerevisiae strains, strain wild type, hits give low values 0.997
